For 8 compounds, potency estimated from few doses results are on record in paper PMC11062922 (Nature Chemical Biology, 2023).

What all share (parameters): species or system human, MV4-11 + K-562 + COLO205 + SK-N-BE2 + OVCAR-8
One assay concerns CSNK2A1;CSNK2A3. The conditions noted are these: read-out: apparent Kd, compound concentrations: 100 nM and 1000 nM (sheet 'Samples'), n = 1.
The next assay has as its system CSNK2A2. The conditions noted are these: read-out: apparent Kd, compound concentrations: 100 nM and 1000 nM (sheet 'Samples'), n = 1.
A further assay has as its system FLT3. The conditions noted are these: read-out: apparent Kd, n = 1.
The subject of the next assay is FYN. The conditions noted are these: read-out: apparent Kd; compound concentrations: 100 nM and 1000 nM (sheet 'Samples'), CATDS: 8.5832491833895103E-2; n = 1.
Another assay deals with PIK3CD. The conditions noted are these: read-out: apparent Kd; compound concentrations: 100 nM and 1000 nM (sheet 'Samples'), CATDS: 0.50363081174980595; n = 1.
Another assay deals with PRKD1. The conditions noted are these: read-out: apparent Kd; compound concentrations: 100 nM and 1000 nM (sheet 'Samples'), CATDS: 0.12301509267520799; n = 1.
In another assay the test system is PRKD2. The conditions noted are these: read-out: apparent Kd; compound concentrations: 100 nM and 1000 nM (sheet 'Samples'), CATDS: 0.237501197916752; n = 1.
In a further assay the test system is PRKD3. The conditions noted are these: read-out: apparent Kd; compound concentrations: 100 nM and 1000 nM (sheet 'Samples'), CATDS: 0.165514181456969; n = 1.
A further assay concerns DDR1. The conditions noted are these: read-out: apparent Kd, n = 1.
For another assay, the system named is DDR2. The conditions noted are these: read-out: apparent Kd, n = 1.
A further assay has as its system DYNC1LI1. The conditions noted are these: read-out: apparent Kd; compound concentrations:100 nM and 1000 nM (sheet 'Samples'); n = 1.
The subject of another assay is RET. The conditions noted are these: read-out: apparent Kd, n = 1.
Another assay relates to FLT4. The conditions noted are these: read-out: apparent Kd, compound concentrations: 100 nM and 1000 nM (sheet 'Samples'), n = 1.
A further assay concerns MAP3K1. The conditions noted are these: read-out: apparent Kd; compound concentrations: 100 nM and 1000 nM (sheet 'Samples'), CATDS: 0.16547922944675; n = 1.
The next assay deals with CSNK1D. The conditions noted are these: read-out: apparent Kd; compound concentrations: 100 nM and 1000 nM (sheet 'Samples'), CATDS: 7.6983160773696893E-2; n = 1.
The test system of the next assay is CSNK1E. The conditions noted are these: read-out: apparent Kd; compound concentrations: 100 nM and 1000 nM (sheet 'Samples'), CATDS: 7.2450949047452695E-2; n = 1.
For another assay, the system named is MAPK14. The conditions noted are these: read-out: apparent Kd; compound concentrations: 100 nM and 1000 nM (sheet 'Samples'), CATDS: 9.6688337398944404E-2; n = 1.
The subject of a further assay is NLK. The conditions noted are these: read-out: apparent Kd; compound concentrations: 100 nM and 1000 nM (sheet 'Samples'), CATDS: 9.9124712412078902E-2; n = 1.
In another assay the test system is PKN3. The conditions noted are these: read-out: apparent Kd; compound concentrations: 100 nM and 1000 nM (sheet 'Samples'), CATDS: 0.57773444025704901; n = 1.
The subject of a further assay is RIPK2. The conditions noted are these: read-out: apparent Kd, compound concentrations: 100 nM and 1000 nM (sheet 'Samples'), n = 1.
For the next assay, the system named is SPR. The conditions noted are these: read-out: apparent Kd; compound concentrations: 100 nM and 1000 nM (sheet 'Samples'), CATDS: 9.9495378731818698E-2; n = 1.
The subject of the next assay is TESK2. The conditions noted are these: read-out: apparent Kd; compound concentrations: 100 nM and 1000 nM (sheet 'Samples'), CATDS: 7.5715174552883194E-2; n = 1.
For another assay, the system named is TGFBR2. The conditions noted are these: read-out: apparent Kd, compound concentrations: 100 nM and 1000 nM (sheet 'Samples'), n = 1.
A further assay relates to TP53RK. The conditions noted are these: read-out: apparent Kd; compound concentrations: 100 nM and 1000 nM (sheet 'Samples'), CATDS: 9.9453344807386698E-2; n = 1.
The next assay deals with EPHA1. The conditions noted are these: read-out: apparent Kd; compound concentrations: 100 nM and 1000 nM (sheet 'Samples'), CATDS: 0.11031803480288301; n = 1.
For the next assay, the system named is IRAK3. The conditions noted are these: read-out: apparent Kd; compound concentrations: 100 nM and 1000 nM (sheet 'Samples'), CATDS: 0.28099060866519798; n = 1.
In another assay the test system is NTRK1. The conditions noted are these: read-out: apparent Kd; compound concentrations: 100 nM and 1000 nM (sheet 'Samples'), CATDS: 8.3524015841862198E-2; n = 1.
In a further assay the test system is PIP4K2C. The conditions noted are these: read-out: apparent Kd; compound concentrations: 100 nM and 1000 nM (sheet 'Samples'), CATDS: 8.5254217094438201E-2; n = 1.
Another assay deals with STK10. The conditions noted are these: read-out: apparent Kd; compound concentrations: 100 nM and 1000 nM (sheet 'Samples'), CATDS: 9.3066944796260806E-2; n = 1.
The next assay concerns EPHA7. The conditions noted are these: read-out: apparent Kd; compound concentrations: 100 nM and 1000 nM (sheet 'Samples'), CATDS: 8.9054165794135901E-2; n = 1.
The test system of a further assay is EPHB6. The conditions noted are these: read-out: apparent Kd; compound concentrations: 100 nM and 1000 nM (sheet 'Samples'), CATDS: 9.7568833330596599E-2; n = 1.
[1] abbreviates: compound concentrations:100 nM and 1000 nM (sheet 'Samples').

Like-named read-outs stand apart in the source and are kept apart here.

In the case of `COc1ccc(CCNC2=NC(=O)/C(=C/c3ccc4ncccc4c3)S2)cc1` [RO4498476-000], the potency estimated from few doses in the assay on CSNK2A1;CSNK2A3 (CATDS: 0.299531148324096) was 1610 nM; in the assay on CSNK2A2 (CATDS: 0.294198980295866), 1680 nM; in the assay on FLT3 (compound concentrations: 100 nM and 1000 nM (sheet 'Samples'), CATDS: 0.44201063534771401) it was 756 nM.

`Cc1cccc(-c2nc(Nc3ccc4[nH]nnc4c3)c3ccccc3n2)n1` [GW867587X]: the potency estimated from few doses is 199 nM with CSNK2A1;CSNK2A3 (CATDS: 0.129612529480612); 369 nM with CSNK2A2 (CATDS: 0.107908062412964); 1180 nM in the assay on FYN; 13.2 nM in the assay with PIK3CD; 233 nM in the assay with PRKD1; 47 nM in the assay on PRKD2. Also, the potency estimated from few doses in the assay on PRKD3 is 103 nM.

In the case of `COC(=O)Nc1nc2cc(Oc3ccc(NC(=O)Nc4cc(C(F)(F)F)ccc4F)cn3)ccc2[nH]1.COC(=O)Nc1nc2cc(Oc3ccc(NC(=O)Nc4cc(C(F)(F)F)ccc4F)cn3)ccc2[nH]1.Cl.Cl` [GW681170A], the potency estimated from few doses with DDR1 (setting [1]) is 278 nM; in the assay on DDR2 (setting [1]), 1460 nM; in the assay on DYNC1LI1, 1830 nM; with FLT3 (setting [1]) it was 1240 nM; with RET (setting [1]), 461 nM.

Consider `CN(c1ccc2c(c1)nc(NCc1ccc(F)cc1)n2C)c1ccnc(Nc2ccc(CS(C)(=O)=O)cc2)n1.Cl` [GW813244A], for which the potency estimated from few doses was 841 nM in the assay on DDR1 (compound concentrations: 100 nM and 1000 nM (sheet 'Samples'), CATDS: 0.20099617628952601); 166 nM with FLT4 (CATDS: 0.39951332259871902); 1840 nM in the assay on MAP3K1; 163 nM with RET (compound concentrations: 100 nM and 1000 nM (sheet 'Samples'), CATDS: 0.40344037001579403).

For the compound `CN(C)CCN(C)C(=O)c1cc(-c2ccncc2)c(-c2ccc(Cl)c(O)c2)o1` [SB-710397_KCGS], the potency estimated from few doses in the assay with CSNK1D is 1400 nM; with CSNK1E it was 1720 nM; in the assay with MAPK14, 748 nM; in the assay on NLK, 705 nM; with PKN3, 30.8 nM; with RIPK2 (CATDS: 0.16475470795078001) it was 247 nM. Further, the potency estimated from few doses in the assay with SPR is 698 nM; in the assay on TESK2, 1480 nM; in the assay with TGFBR2 (CATDS: 8.5739105668182394E-2), 1020 nM; in the assay on TP53RK it was 699 nM.

With `COc1cc(Nc2nccc(Nc3ccc4c(C)n[nH]c4c3)n2)cc(OC)c1OC` [GW612286X], the potency estimated from few doses with CSNK2A1;CSNK2A3 (CATDS: 8.5666768683209493E-2) is 1870 nM; in the assay with CSNK2A2 (CATDS: 9.4804106529145699E-2) it was 1370 nM; in the assay on EPHA1 it was 909 nM; with IRAK3, 122 nM; in the assay on NTRK1, 2040 nM; in the assay on PIP4K2C, 1900 nM. Moreover, the potency estimated from few doses with RIPK2 (CATDS: 0.49931357158944301) was 46.6 nM; in the assay with STK10 it was 1450 nM; in the assay on TGFBR2 (CATDS: 0.10303622443246301) it was 1090 nM.

Turning to `COC(=O)Nc1nc2cc(Oc3ccc(NC(=O)Nc4ccccc4)cc3)ccc2[nH]1.Cl` [GW694590A], the potency estimated from few doses with DDR1 (compound concentrations: 100 nM and 1000 nM (sheet 'Samples'), CATDS: 0.58971878257752297) is 426 nM; in the assay on DDR2 (compound concentrations: 100 nM and 1000 nM (sheet 'Samples'), CATDS: 0.43397569756313797), 799 nM.

For the compound `Nc1ncnc2occ(-c3ccc(NC(=O)Nc4cccc(C(F)(F)F)c4)cc3)c12` [GW795493X], the potency estimated from few doses was 405 nM with DDR1 (compound concentrations: 100 nM and 1000 nM (sheet 'Samples'), CATDS: 0.13274475237022501); 681 nM in the assay on DDR2 (compound concentrations: 100 nM and 1000 nM (sheet 'Samples'), CATDS: 0.11447916272035); 2220 nM in the assay on EPHA7; 1350 nM in the assay with EPHB6; 229 nM in the assay on FLT3 (compound concentrations: 100 nM and 1000 nM (sheet 'Samples'), CATDS: 0.15949914238657301); 34.6 nM with FLT4 (CATDS: 0.353383658165352). Moreover, the potency estimated from few doses in the assay on RET (compound concentrations: 100 nM and 1000 nM (sheet 'Samples'), CATDS: 0.464290470493195) is 21.6 nM.
